For 13 molecules, cell viability activity results are on record in the supplement of paper PMC9177965.

Each structure is given as a SMILES string.

Assay [1] has as its system HT29 RNF43 G659fs (RNF43 659mut, CRISPR-edited). Nature of the assay: cell viability activity relative to DMSO (negative = inhibition); higher = more viable cells (less growth inhibition). Particulars: 5 µM; 96 h. How it is done: (§1)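 Broad Repurposing Library primary screen at a single dose of 5 uM. HT29 sg-Ctrl and HT29 RNF43 G659fs CRISPR-edited isogenic cells were seeded at 2500 cells/well in 384-well plates in duplicate and treated for 96 h. Viability was read by CellTiter-Glo and reported as % activity relative to DMSO, with MG132 as the positive control (negative = growth inhibition).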

Assay [2] deals with HT29 sg-Ctrl (RNF43 wildtype). Described as above. Particulars: 5 µM; 96 h. How it is done: as §1

Take `CC(CN1c2ccccc2Sc2ccccc21)N(C)C` (stereo unspecified): the results for the cell viability activity in assay [1] and in assay [2] were -40.7% and -3.76%, respectively.

As to `COCC[n+]1c2c(n(Cc3cnccn3)c1C)C(=O)c1ccccc1C2=O`, the cell viability activity is -96.6% in assay [1] and -95.6% in assay [2].

As to `CCNC(=O)Nc1ccc(-c2nc3c(c(N4CCOC[C@@H]4C)n2)CCN(C2COC2)C3)cc1`, the cell viability activity in assay [1] is -36.7%; in assay [2] it was -22%.

With `CN1CCN(Cc2ccc(-c3cnc4[nH]cc(-c5ccc6[nH]ccc6c5)c4c3)cc2)CC1`, the cell viability activity was -90.1% in assay [1] and -82.4% in assay [2].

Take `COc1ccc(S(=O)(=O)N(C(C)=O)c2ccccc2/C=C/c2cc[n+]([O-])cc2)cc1`: the cell viability activity in assay [1] was -65.7%; in assay [2], -75.5%.

Consider `CNC(=O)Nc1ccc(-c2nc(N3CC4CCC(C3)O4)c3cnn(C4CCC5(CC4)OCCO5)c3n2)cc1`, for which the values for the cell viability activity in assay [1] and in assay [2] were -50.9% and -19.4%, respectively.

For `CC1=NN(c2ccc(C(=O)O)cc2)C(=O)/C1=C\c1ccc(-c2cc(C)c(C)cc2[N+](=O)[O-])o1`, the cell viability activity in assay [1] is -62.3%; in assay [2] it was -79.6%.

For the molecule `CNCCn1c(=O)c2cc(OC)c(OC)cc2c2cnc3cc4c(cc3c21)OCO4`, the cell viability activity in assay [1] is -81.7%; in assay [2], -86.6%.

As for `Fc1ccc(-n2cc(CCCCN3CCC4(CC3)OCc3ccccc34)c3ccccc32)cc1`, the cell viability activity in assay [1] is -70.6%; in assay [2], -62.5%.

Regarding `CN[C@@H]1C[C@H]2O[C@@](C)([C@@H]1OC)n1c3ccccc3c3c4c(c5c6ccccc6n2c5c31)C(=O)N[C@H]4O`, the cell viability activity in assay [1] was -88.9%; in assay [2], -91.7%.

With `CCCCCCCC/C=C/CCCCCCCC(=O)OC[C@H]1O[C@@H](n2ccc(N)nc2=O)C(F)(F)[C@@H]1O`, the figures for the cell viability activity in assay [1] and in assay [2] were -42% and -51.8%, respectively.

Take `Clc1ccc(Cn2c(CN3CCCC3)nc3ccccc32)cc1`: the cell viability activity in assay [1] is -32.7%; in assay [2], 11.6%.

Consider `CCN(CC)Cc1ccc2cc(COC(=O)Nc3ccc(C(=O)NO)cc3)ccc2c1`, for which the figures for the cell viability activity in assay [1] and in assay [2] were -91.4% and -84.2%, respectively.
